Only some compounds are listed: those with a hit (about 1.5% of all), similar ones and a draw of the others.
AID504770: E. coli YBA685 growth inhibition, screen for V. cholerae RctB inhibitors. actives 0.27% (n = 130,000). E. coli YBA685 rctB-dependent plasmid, OD600 growth, 3 h; stronger effect = lower value. z-score (no concentration beside the values). AID 504770; in the data active means z-score below about -2, passing the limit was not always enough
PV pol inh: inhibitors of poliovirus RNA polymerase binding and polymerization | poliovirus polymerase elongation, fluorescence polarization; stronger effect = lower value | % elongation, % (compound at 16.7 µg/mL) | actives 0.66% (n = 150,000); in the data active means % elongation below about 90%
MbtI inh: MbtI salicylate synthase inhibition; purified MbtI enzyme, fluorescence intensity read-out; actives 0.89% (n = 100,000); inhibition, % (test concentration not listed); in the data active means inhibition mostly above about 56%, no sharp cut-off; inactive means mostly below about 77%
Target sequence (P9WFX0 whole entry, looked up): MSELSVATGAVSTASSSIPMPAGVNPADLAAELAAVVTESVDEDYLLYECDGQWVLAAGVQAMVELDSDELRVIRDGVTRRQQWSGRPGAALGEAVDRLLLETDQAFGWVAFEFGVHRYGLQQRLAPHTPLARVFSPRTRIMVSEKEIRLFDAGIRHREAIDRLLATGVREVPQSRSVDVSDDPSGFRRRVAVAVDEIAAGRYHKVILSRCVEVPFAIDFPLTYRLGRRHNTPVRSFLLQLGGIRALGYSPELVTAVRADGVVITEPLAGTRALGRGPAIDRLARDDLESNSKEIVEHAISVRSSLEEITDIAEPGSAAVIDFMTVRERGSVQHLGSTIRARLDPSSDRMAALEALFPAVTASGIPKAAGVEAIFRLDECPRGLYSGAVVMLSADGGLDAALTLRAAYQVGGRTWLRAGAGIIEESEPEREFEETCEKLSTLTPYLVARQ
Mtb MenB inh: blocks the Mycobacterium tuberculosis MenB enzyme. P9WNP5. MenB enzyme assay, absorbance read-out. inhibition, % (concentration not given with the values). actives 0.43% (n = 100,000); in the data active means inhibition above about 21%, passing the limit was not always enough
Active calls of the source: *; nt = not tested or not shown; ! = a repeat was not active.

SMILES	AID504770	PV pol inh	MbtI inh	Mtb MenB inh
COc1ccc(CCN2CC(=O)N3CCCC(C4=CC(=O)C=CC4=O)=C3C2=O)cc1OC	-0.4	95	99*	-13
O=C1c2ccccc2C(=O)c2c1oc1c3c(ccc21)OCN(C1CCS(=O)(=O)C1)C3 (configuration not stated)	-1.4	87*	-5	-8
O=c1[nH]c2cc3c(cc2[nH]1)OCCO3	-0.65	101	83	37*
CCCN(S(=O)(=O)c1ccc(C)cc1)S(=O)(=O)c1ccc(Cl)cc1	-0.35	100	2	1
C=CCn1c(=O)[nH]c2nc3cc(N=CN(C)C)ccc3nc2c1=O	1.5	-6.0*	6	-49
Cc1ccc(NCc2nnc(SCC(=O)c3ccc(C)cc3)n2C)cc1	1.5	103	-14	-28
Cc1noc(C)c1COc1ccc(C(=O)OC2CCOC2=O)cc1 (configuration not stated)	0.25	110	-4	-13
COc1ccc(-n2c(-c3ccco3)nc3ccccc3c2=O)cc1	0	100	-1	-2
Cc1sc2nc[nH]c(=S)c2c1C	-0.8	100	57*!	-65
NC(=S)c1ccccc1N	0.65	55*	41	-14
COC(=O)C1=C(C)NC(=O)/C1=C\c1ccc(C)cc1	2.6	101	14	-58
COC(=O)C(CO)NS(=O)(=O)c1ccc(C)cc1 (configuration not stated)	-0.9	nt	nt	nt
COC(=O)C1(C(=O)OC)C(c2ccc(Cl)cc2)C1(C#N)C#N (configuration not stated)	1.3	nt	-3	nt
O=C(O)/C=C/C(=O)c1ccc(F)cc1	-2	43*	74*	nt
CSc1nc2c(sc3ccccc32)c(=O)n1CCCC(=O)NC1CCCCC1	0.3	nt	nt	nt
COCCn1cnnc1SCC(=O)O	1.4	104	2	6
Cc1ccc2ncc(-c3ccc4c(N)c(C)ccc4n3)cc2c1	-0.3	17*	nt	-35
O=C(CC1C(=O)Sc2[nH]c(=O)sc21)c1ccc(F)cc1 (configuration not stated)	-0.25	55	85*	59*
CCN1CCCC1CNC(=O)Nc1cn(CC(C)C)c(=O)c2ccccc12 (configuration not stated)	-0.3	100	-28	-10
CCc1ccc(N2C(=O)CC(Sc3nnc(N)s3)C2=O)cc1 (configuration not stated)	0.85	101	101*	4
Cn1nc(-c2ccc(F)cc2)nc2c(=O)n(C)c(=O)nc1-2	-0.5	36*	31	-17
N=C1SCC(=O)N1c1nccs1	-4.6*	102	nt	-13
O=C(CCCn1sc2ccccc2c1=O)Nc1ccccc1F	-1.1	101	-5	0
CN(C)C1(CNCc2nc3ccccc3c(=O)[nH]2)CCCCC1	0.35	95	19	-43
CCOc1ccc(C/C(N)=N\n2cnnc2)cc1	-0.05	100	-13	22
SMILES	AID504770	PV pol inh	MbtI inh	Mtb MenB inh
Cc1ccc(C(=O)CSc2cccc[n+]2[O-])cc1	1.9	100	69*	nt
Cc1ccc(C2=NNC(c3cccs3)S2)cc1 (configuration not stated)	0.9	72*	nt	-3
Cc1cc(C)nc(SC/C(N)=N\O)n1	-0.6	nt	37	nt
Cc1cc(C)n(/N=C2/C(=O)Nc3ccc(Br)cc32)c(=O)c1C#N	-0.25	100	-18	-28
Cc1nc(C(=O)Nc2ccc(Cl)cc2)sc1C(=O)Nc1ccc(Cl)cc1	0.45	69*	64*	5
O=C1C=CC(Br)=C/C1=C\N(O)c1ccccc1	-1	nt	nt	nt
Cc1ccc(-c2csc3nnc(SCC(N)=O)n23)cc1	1.1	102	4	37*
CCCNC(=O)c1ccc(NC(C)=O)cc1	0	107	nt	-8
Cc1cc(=O)n(CC(=O)N2CCc3ccccc32)c2c1c(C)nn2-c1cccc(F)c1	0.65	100	-21	-4
CCCCNC(=O)C1CCN(Cc2ccccc2OCC)CC1	-4.9	102	-1	-3
COc1cc(/C=N/N=C(N)N)ccc1OC(=O)c1ccc(C)cc1	-9.6*	102	11	0
CCOC(=O)c1c(NC(=O)COc2ccc(C(C)(C)C)cc2)sc2c1CCCC2	nt	104	nt	nt
Cn1cc(NC(=O)NCc2ccccn2)c2ccccc2c1=O	-2*	99	-17	-18
CCCCn1c(=O)n(CC(=O)Nc2ccccc2F)c(=O)c2c1ncn2Cc1ccco1	0.7	120	-13	-6
O=C(c1cccs1)N(c1ccccc1)C1C=CS(=O)(=O)C1 (configuration not stated)	-0.3	101	-3	4
CC1(NS(C)(=O)=O)CC=CC1	2.2	102	1	29*

Assay outcomes deposited in PubChem by ICCB-Longwood Screening Facility, Harvard Medical School.
